# Assay outcomes deposited in PubChem by National Center for Advancing Translational Sciences (NCATS).
# Pf growth 48h: P. falciparum growth inhibition at 48 hours (one generation); P. falciparum luciferase growth in erythrocytes, 48 h; Potency, µM (top dose mostly 28.7 µM), actives largely listed as inhibitors; actives 5.9% (n = 310,000); AID 504832
#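 First compound was added to culture medium, then infected red cells at 0.1% parasitemia and 2% hematocrit (final). After incubation at 37 C under 5% CO2, luciferase detection reagent was dispensed and light output recorded.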
# HCMV inh: human cytomegalovirus inhibition. actives 4.5% (n = 410,000). HFF cells, HCMV-luciferase reporter, 72 h; hits give low values. AID 1259415. activity change, negative = inhibition, % at 57.5 µM; in the data active means activity change below about -60%; inconclusive means no clear call, values can overlap the other calls; inactive means above about -39%
#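 HFF cells seeded 16 h at 37C, treated with compounds, infected with luciferase-reporter HCMV at MOI 1 PFU/cell; luciferase read at 72 h post infection, normalized to buffer-only and Salinomycin controls.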
# HCV inh: HCV inhibition | Potency, µM (highest dose often 41.8 µM), actives largely listed as inhibitors | actives 3.4% (n = 340,000) | Huh7.5.1 HCVcc-Cre infection, luciferase reporter, 44 h
#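 Seed cells (1,000/well) for 4 h; treat with compound and infect with HCVcc-Cre, moi about 0.5. Incubate 44 h, then detect luciferase activity.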
# Pf growth 96h: inhibits malaria parasite growth, 96 h; P. falciparum luciferase reporter growth, 96 h; Potency, µM (doses to about 28.7 µM), hits mostly inhibitors; actives 6.9% (n = 320,000); AID 504834
#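 Infected RBCs, 2% Hct / 0.05% parasitemia final; luciferase-reporter P. falciparum; cpd 96 h, 37 C, 5% CO2; luciferase detection reagent; luminescence.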
# A number is an active result; – = inactive; ? = inconclusive; · = no result given; [ ] = dose if it differs, or a comment. The list is not random: actives were taken first. Their share in the collection is about 13%. Unless noted, the call rests on the fitted dose curve; in most records, active means well fitted inhibition curve with a large enough effect; inconclusive means small, poorly fitted or top-dose-only effect, or another doubt; inactive means no such curve, though single readings can be large or run the other way.
SMILES,Pf growth 48h,HCMV inh,HCV inh,Pf growth 96h
Cc1ccc([N+](=O)[O-])cc1N=C(c1cccc(Br)c1)N1CCOCC1,?,–,?,13µM
COc1cc2cnc(-c3ccccc3)c(-c3ccc(C#N)cc3)c2cc1OC,2.3µM,–,?,?
COc1ccc(C2=NN(C(=O)c3ccc(Cl)c([N+](=O)[O-])c3)C(c3ccccc3)C2)cc1 (configuration not stated),–,–,?,–
CCN(CC)C(=S)Nc1ccc(Cl)c(Cl)c1,–,-65.8,?,–
COCc1cc(N2CCN(C(=O)OC(C)(C)C)C[C@H]2C)ccc1N1CC[C@H](O)C1,·,–,·,·
COC(=O)C1(O)CC(c2ccccc2)C(C(=O)c2ccc(Cl)cc2)N1c1ccccc1 (configuration not stated),·,-77,·,·
COc1ccc(NC2=C(NCCO)C(=O)c3ccccc3C2=O)cc1,7.4µM,–,?,?
N=c1sc2ccccc2n1-c1ccccc1,–,–,?,–
O=C(Nc1cc(-c2ccccc2)cs1)c1ccco1,?,–,?,2.3µM
O=C(Nc1cccc(S(=O)(=O)N2CCCC2)c1)C1CCCN1C(=O)c1cccs1 (configuration not stated),?,–,?,–
COc1ccc(OC)c(NC(=O)c2cc3c(=O)oc4ccccc4c3s2)c1,·,–,·,·
Cc1sc2c(c1C)c(=O)n(Cc1ccccc1)c(=O)n2CC(=O)Nc1cccc(Cl)c1,·,–,·,·
C=C(C)COc1ccc(-c2nc(N)ncc2Oc2ccc(OC)cc2)c(O)c1,?,–,–,–
Cc1noc(/C=C/c2ccccc2F)c1S(=O)(=O)N1CCC(C(=O)NCc2ccco2)CC1,·,–,·,·
Cc1cccc(C)c1Nc1c(-c2ccsc2)nc2ccccn12,·,–,·,·
CN(C)c1ccc(-c2ccc([C@H]3[C@@H]4C=CCC[C@@]4(C)C(=O)N3Cc3ccccc3)c(F)c2)cc1,9.3µM,–,–,?
CCCCOc1cccc(C(=O)N(Cc2ccc(C)o2)c2ccccn2)c1,·,–,·,·
O=C(Cn1c(=O)c2c(ncn2C2CCCC2)n(Cc2ccccc2)c1=O)N1CCc2ccccc21,5.9µM,–,–,–
CN(C)S(=O)(=O)n1cc(/C=C(\NC(=O)c2ccccc2F)C(=O)NCCCn2ccnc2)c2ccccc21,10µM,–,–,–
COC(=O)c1c(C)oc(C)c1S(=O)(=O)NCc1cccs1,–,-60,–,–
O=C(CC1SC(N2CCCC2)=NC1=O)Nc1ccc(C(=O)N2CCN(c3cccc(Cl)c3)CC2)cc1 (configuration not stated),8.3µM,–,–,?
O=P(OC1CCCCC1)(OC1CCCCC1)C(O)c1ccc(Cl)cc1Cl (configuration not stated),1.9µM,–,–,·
CC[C@]12c3[nH]c4ccc(Cl)cc4c3CCN1C(=O)[C@@H](CC(=O)NCC13CC4CC(CC(C4)C1)C3)C[C@@H]2C(=O)N1CCN(C(=O)C2CC2)CC1,·,–,?,·
COc1ccc(C)cc1NC(=O)CCS(=O)(=O)c1cc2c3c(c1)CCN3C(=O)CC2,·,–,·,·
CCCCCC(=O)NC(=S)NC1C2CC3CC(C2)CC1C3 (configuration not stated),4.7µM,–,?,3.7µM
SMILES,Pf growth 48h,HCMV inh,HCV inh,Pf growth 96h
CCOC(=O)C1=C(N)Oc2ccc3ccccc3c2C1c1ccc(O)cc1 (configuration not stated),–,–,–,?
O=S(=O)(c1ccc(Cl)cc1)c1nc(-c2cccs2)oc1SCc1ccccc1F,·,–,·,·
O=C(O)c1cccc(-n2cnc3cccnc32)c1,·,–,·,·
CC(C)C(C)NC(=O)CSc1nc2scc(-c3ccco3)c2c(=O)n1-c1ccccc1 (configuration not stated),12µM,-63,–,·
Cc1ccc(C)c(N2CCN(C(=O)c3ccc(CS(=O)(=O)c4ccccc4C)o3)CC2)c1,?,–,?,?
CCCc1cc(=O)[nH]c(Nc2ccc(C)c(O)c2)n1,·,–,·,·
CCN1C(=O)c2ccccc2S(=O)c2ccc(C(=O)NCc3ccc(C(F)(F)F)cc3)cc21 (configuration not stated),·,–,·,·
Cc1ccc(-c2csc3nc(C)n(N)c(=O)c23)cc1,–,-86,–,–
C=CCc1ccc(O)c(-c2cc(CC=C)ccc2O)c1,?,–,–,3.7µM
CCN(CC)S(=O)(=O)c1cccc(C(=O)NC(Cc2c[nH]c3ccccc23)c2nnc3n2CCC3)c1 (configuration not stated),9.3µM,-61,–,8.3µM
Cc1ccc2cccc(Oc3ncnc4scc(-c5ccccc5)c34)c2n1,10µM,–,?,?
COc1cc(OC)cc(-c2nnc(Nc3nc4c(F)cccc4s3)o2)c1,–,–,–,12µM
COc1ccccc1/C=N/NC(=O)c1cccc(OC(F)(F)C(F)F)c1,–,–,–,–
COc1cccc(C(=O)N2c3ccc(C)cc3C(C)(c3ccccc3)CC2(C)C)c1 (configuration not stated),·,–,·,·
COc1ccc(-c2cnnc(N/N=C/c3ccc(-c4ccc([N+](=O)[O-])cc4)o3)n2)cc1,2.9µM,–,–,–
Cc1cc(-c2nc3ncccc3o2)ccc1NC(=O)c1ccc(Cl)cc1,·,–,·,·
COc1ccc(C2c3[nH]c4ccccc4c3C[C@H]3C(=O)N(CCCO)CC(=O)N23)cc1OC (some centres not stated),–,–,–,–
O=C(NCCC1=CCCCC1)C1CCN(S(=O)(=O)c2cccc(C(F)(F)F)c2)CC1,?,–,11µM,?
CC(C)(C(=O)Nc1ccccc1)n1cc(NC(=O)c2ccc3ccccc3n2)cn1,·,–,·,·
O=C(NC(CC(=O)N1CCN(c2ccc([N+](=O)[O-])cc2)CC1)c1ccccc1)c1ccccc1Cl (configuration not stated),?,–,?,12µM
CCN(C(=O)c1ccc(NC(=O)c2ccco2)cc1)c1ccccc1,?,–,–,9.3µM
CC1CC(C)CN(S(=O)(=O)c2ccc3c(c2)oc(=O)n3CC(=O)NCc2cccnc2)C1 (configuration not stated),?,–,–,10.4µM
CC(=O)c1ccc(N2CCN(S(=O)(=O)c3ccc4c(c3)CC(C)N4C(C)=O)CC2)cc1 (configuration not stated),?,–,6.31µM,?
COc1cccc(CN2CCC(C(=O)Nc3ccc(Oc4cccnc4)cc3)CC2)c1,?,–,?,–
CCCN(CCC)C(=O)Cn1c(=O)n(-c2ccc(CC)cc2)c(=O)c2ccc(C(=O)NCCc3ccccc3)cc21,·,–,·,·
SMILES,Pf growth 48h,HCMV inh,HCV inh,Pf growth 96h
CCc1ccc2c(c1)C1(NN=C(c3ccc(C)cc3)S1)C(=O)N2 (configuration not stated),0.41µM,-101,10µM,?
CCOC(=O)C(=O)Nc1nnc2n1CCS2,·,–,·,·
CCOC(=O)COc1nc(OC)nc(N2CCOCC2)n1,–,–,–,2.6µM
O=C(CN1CCCCC1)Nc1ccc(NC(=O)c2ccccc2Cl)cc1Cl,–,–,?,15µM
OCCC1CN(Cc2cc(F)ccc2F)CCN1CCCc1ccccc1 (configuration not stated),?,–,–,13µM
CCOc1ccc(C(=O)Nc2cc(-c3nc4ccccc4o3)ccc2C)cc1Cl,·,–,·,·
